# According to PubChem BioAssay AID1347131 (National Center for Advancing Translational Sciences (NCATS), 2019):
# In all, about 410,000 compounds went through this assay and about 2,000 (0.49%) were called active. Where a call stands in place of a potency, no number is given. Roughly 8% stayed inconclusive and do not appear here. This is one part of a sample in which actives are shown more often than they occur. The call rests on the fitted dose curve; tested in HEK293 reporter line.
# Test: qHTS Assay for Foot and Mouth Disease Virus Antivirals: Primary Screen against the MLPCN compound library; further: nearly all actives have a fitted effect of over 55% in size
# Settings: FMDV antiviral cell-based qHTS; series mostly up to 57.9 µM
# Potency means the concentration at half of the fitted maximal effect.
row,Compound,Potency
1,CCC1(c2ccc(F)cc2)NC(=O)N(CC(=O)Nc2cc(S(=O)(=O)N(C)C)ccc2Cl)C1=O (stereo not given),inactive
2,Cc1ccc(F)c([C@H]2C3C=CCC(c4ccccc4)C3C(=O)N2Cc2ccccc2)c1 (stereo not given in full),inactive
3,CCOc1cccc(C(=O)Nc2ccc(S(=O)(=O)N(Cc3ccccc3)c3ccccc3)cc2)c1,inactive
4,Cc1ccc(C)c(N2CCN(C(=O)c3cnn(-c4ccccc4Cl)c3C3CCN(C(=O)OC(C)(C)C)CC3)CC2)c1,inactive
5,COc1ccc(/C=C/C(=O)Nc2ccccc2)cc1S(=O)(=O)N1CCOCC1,12.6 µM (active)
6,COc1ccc(NC(=O)NC23CC4(C)CC(C)(CC(C)(C4)C2)C3)cc1OC,inactive
7,COc1cccc(C(=O)Nc2cccc(-c3nnc(-c4ccccc4)o3)c2)c1,inactive
8,CC(=O)Nc1scc(C)c1-c1nc2ccccc2s1,inactive
9,CC(C)C(=O)N1CCC(CN=Cc2c(O)n(C3CCCCC3)c(=O)n(C3CCCCC3)c2=O)CC1,25.1 µM (active)
10,CC(C)(C)NC(=O)NC(=O)CN1CCN(C(c2ccccc2)c2ccccc2)CC1,inactive
11,O=C(COC(=O)/C=C/c1cccs1)Nc1ccc(Cl)cc1F,inactive
12,CCOc1ccc(-c2nnc3ccc(SC(C)C)nn23)cc1,inactive
13,CCCS(=O)(=O)c1cscc1NC(=O)c1c(-c2c(F)cccc2Cl)noc1C,inactive
14,Nc1nc(CSc2n[nH]c(-c3ccccc3)n2)nc(Nc2ccccc2)n1,25.1 µM (active)
15,c1ccc(-c2cn3c(n2)-c2ccccc2C3)cc1,7.94 µM (active)
16,COc1ccc(CC(=O)Nc2nc(-c3ccc(OC)c(OC)c3)cs2)cc1OC,inactive
17,O=C(Nc1cccc(S(=O)(=O)N2CCCCC2)c1)c1cnccn1,inactive
18,CC(=O)C1=C(c2ccc(F)cc2)N(C(C)=O)n2c(nnc2C2CCCCC2)S1,inactive
19,O=C(NCCc1ccc(F)cc1)C(=O)NCC(c1cccs1)S(=O)(=O)c1ccccc1 (stereo not given),inactive
20,CSc1ccccc1OCc1cc(C(=O)NCC(C)(C)N2CCOCC2)no1,inactive
21,O=C(NCc1ccc(F)cc1)C(=O)NCC(c1cccs1)S(=O)(=O)c1cccs1 (stereo not given),inactive
22,COc1ccc(NC(=O)c2ccc(COc3ccccc3OC)o2)cc1OC,inactive
23,Cc1cc(C)n2nc(SCc3ccc(F)cc3Cl)nc2n1,inactive
24,CN(C)S(=O)(=O)c1ccc(C(=O)N2CCC(c3nc4ccccc4o3)CC2)cc1,inactive
25,O=C(CCCOc1ccc(Cl)cc1)NCC1CCCO1 (stereo not given),inactive
26,COc1ccc(NC(=O)CN(C)C(=O)c2cccc(S(=O)(=O)N3CCN(c4ccccc4)CC3)c2)cc1,inactive
27,Clc1ccc(OCc2cc(-c3ccccc3)no2)c(Cl)c1,12.6 µM (active)

row,Compound,Potency
1,COc1cc2c(cc1OC)CN(C(=O)c1cc(Cl)nc(Cl)c1)CC2,inactive
2,CC(C)(C)OC(=O)CNC(=O)c1[nH]cnc1C(=O)N[C@@H](CCCCNC(=O)OC(C)(C)C)C(=O)OC(C)(C)C,inactive
3,Cc1nc2cc(C(F)(F)F)ccc2n1C1CCN(Cc2nnnn2Cc2cccs2)CC1,inactive
4,O=C(CCCc1nc2ccccc2s1)N1CCN(S(=O)(=O)c2cccs2)CC1,25.1 µM (active)
5,Nc1ccc(-c2ccc(N)cc2C(F)(F)F)c(C(F)(F)F)c1,inactive
6,CS(=O)(=O)c1nc(-c2ccc(Br)cc2)cc(-c2ccccc2)c1C#N,25.1 µM (active)
7,Cc1cc2ncc(-c3cccs3)nc2cc1C,11.2 µM (active)
8,CCc1nnc(NC(=O)c2cccc(C(=O)Nc3nnc(CC)s3)n2)s1,inactive
9,O=C(Oc1ccc(-c2nc(-c3ccccn3)no2)cc1)c1ccccc1,14.1 µM (active)
10,COc1ccc2c(CC(=O)Nc3ccccc3N3CCOCC3)coc2c1,inactive
11,COc1ccc(-c2nc(NC(=O)c3[nH]c(C)c(C(C)=O)c3C)sc2C)cc1,28.2 µM (active)
12,CCOc1ccc2nc(NC(=O)c3ccccn3)sc2c1,12.6 µM (active)
13,CCOC(=O)c1cc(-c2ccccc2)n(CCC(=O)N2CCN(c3ccccc3OC)CC2)c1C,inactive
14,O=C(Nc1ccc2c(c1)OCCO2)c1cccc2nc3ccccc3nc12,inactive
15,OC[C@@H]1CN(Cc2ccc(Cl)cc2)C[C@H](n2cnc3c(NC4CCCC4)ncnc32)O1,inactive
16,Cc1nc(-c2cccc(NC(=O)c3ccc(Cl)c(S(=O)(=O)N4CCCC4)c3)c2)cs1,inactive
17,CCCCn1c(=O)c(CCC(=O)OC(C)C(=O)Nc2cccc(Cl)c2Cl)nc2ccccc21 (stereo not given),inactive
18,COc1ccc(-c2cc(=NC(CC(C)C)C(=O)O)c3cc(C)ccc3o2)cc1 (stereo not given),inactive
19,O=C(NC1CCC(=O)N(CCOc2ccccc2)CC1)OCc1ccccc1 (stereo not given),inactive
20,Cc1ccc(-c2noc(-c3ccc(N4CCCCC4)c([N+](=O)[O-])c3)n2)cc1,inactive
21,COc1ccc(/C=N/NC(=S)Nc2cc(S(=O)(=O)N3CCOCC3)ccc2N2CCOCC2)cc1O,inactive
22,N#C/C(=C\c1ccc(N2CCOCC2)o1)c1nc2ccccc2[nH]1,10 µM (active)
23,N#C/C(=C/c1ccc(N2CCCCC2)o1)C(=O)NCCc1c[nH]c2ccccc12,inactive
24,CCc1ccc(-n2c(=O)c3c4c(sc3n(CC(=O)N3CCCCC3CC)c2=O)CCC4)cc1 (stereo not given),inactive
25,O=C1NC(=O)N(c2ccc3c(c2)OCO3)C(=O)/C1=C/c1ccsc1,inactive
26,Cc1nn2c(-c3cccc(NC(=O)CSc4nc5ccccc5o4)c3)nnc2c2ccccc12,inactive
27,CCc1ccc(C2CC(c3cccc(OC)c3)n3nc(N)nc3N2)cc1 (stereo not given),inactive

row,Compound,Potency
1,Cc1ccc(CN2CCc3nc(N4CCN(c5ccccc5F)CC4)ncc3C2)s1,inactive
2,c1ccc(C2=Nn3c(nnc3-c3ccccn3)SC2)cc1,inactive
3,COc1ccc(CN2CCNC(=O)C2CC(=O)NC2CCCC2)c(OC)c1 (stereo not given),inactive
4,Cc1ccc(C)c(N2CCN(C(=O)c3ccc(N4CCCC4=O)cc3)CC2)c1,inactive
5,COc1ccc(C)cc1NC(=O)C1CCN(S(=O)(=O)c2ccccc2)CC1,inactive
6,CCOc1cc(-c2c(C#N)c(=O)[nH]c3c2c(C)nn3-c2ccc(F)cc2)ccc1O,inactive
7,COc1ccc(C(=O)NCC(=O)N2CC=C(c3ccccc3)CC2)cc1OC,inactive
8,Cc1ccc(NC(=O)COC(=O)C2CC2C)c(S(=O)(=O)N2CCCCC2)c1 (stereo not given),inactive
9,COc1ccc(CC(=O)N(Cc2ccccc2)c2ccc(C)cc2)cc1OC,inactive
10,CSc1nc2ccc(NC(=O)c3ccccn3)cc2s1,15.8 µM (active)
11,CCN1CCN(C(=O)c2ccc(NS(=O)(=O)c3ccccc3)cc2)CC1,inactive
12,CCc1noc(C)c1C(=O)Nc1nc(-c2ccc(Cl)cc2Cl)c(C)s1,inactive
13,CCOc1ccc(-n2c(SCc3nc(-c4ccc(OC)cc4)no3)nnc2-c2ccncc2)cc1,inactive
14,O=C(COc1ccc2c3c(c(=O)oc2c1)CCC3)N1CCN(c2ccc(F)cc2)CC1,inactive
15,CCCc1nn2cc(-c3ccc(C)c(C)c3)nc2s1,14.1 µM (active)
16,CN(CCC#N)c1ccc(/C=C(\C#N)c2ccccn2)cc1,14.1 µM (active)
17,CC(C(=O)Nc1cccc(C#N)c1)n1nc(-c2ccccc2)c2c(c1=O)CCCC2 (stereo not given),inactive
18,COc1ccccc1N1CCN(C(=O)c2ccccc2Oc2ccccc2)CC1,inactive
19,Cc1occc1C(=O)NNC(=S)Nc1ccccc1,inactive
20,C=CCc1ccccc1OCC(O)CN1CCN(c2ccccc2OC)CC1 (stereo not given),inactive
21,O=C1CC(c2ccco2)CC(O)=C1C=NCCN1CCN(C(=O)Nc2ccc(Cl)cc2)CC1 (stereo not given),inactive
22,Cc1cc(C)nc(NS(=O)(=O)c2ccc(-n3cccc3)cc2)n1,inactive
23,CC(=O)N(Cc1cc2cc(C)ccc2[nH]c1=O)c1cccc(C)c1C,inactive
24,CC12C(=O)N(c3cccc(OC(=O)c4ccco4)c3)C(=O)C1C1c3ccccc3C2c2ccccc21 (stereo not given),inactive
25,CC(C)C1NC(=S)N(C2CCCCC2)C1=O (stereo not given),inactive
26,CCC(C)NC(=O)c1cc(-c2ccccc2O)on1 (stereo not given),inactive
